KCNQ2 block – KCNQ2 (rat) channel inhibition; 310,000 compounds, 1.1% hits; AID 2156; B-score at 10 µM; O88943; CHO-K1 KCNQ2, FluxOR thallium flux, 20 min; stronger effect = lower value;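 active = fluorescence ratio B-score at most minus 3 library SDs, with starting brightness B-score within 2 library SDs, cut at about -5.5 in these data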
KCNQ2 pot – potentiators of rat KCNQ2 potassium channel. 310,000 compounds, 0.54% hits. B-score at 10 µM. CHO-K1 KCNQ2, FluxOR thallium flux fluorescence; stronger effect = higher value. O88943;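 active = fluorescence ratio B-score at least 3 SD of library B-scores, with initial fluorescence B-score within 3 of them, cut at about 5.3 in these data; same plate scores as AID 2156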;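 also: B-score of peak minus minimum over baseline fluorescence ratio after K+ and Tl+ stimulus; positive B-score means potentiation of KCNQ2 with more thallium influx and brighter signal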
Kir21 confirm – confirmation of mouse Kir2.1 potassium channel inhibitors. shares compounds with KCNQ2 pot. Kir2.1-expressing cells, FluxOR thallium flux fluorescence; stronger effect = lower value. Tl flux remaining, % of negative control (stronger effect = lower value), % at 10 µM. 2,300 compounds, 41% hits. AID 2032;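 active = Primary-screen hit whose thallium flux fell at least 3 control SD below untreated wells in both duplicates, with normal baseline fluorescence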
HEK293 Tl flux – alters thallium flux in parental HEK293 cells, Kir2.1 counter-screen; shares compounds with KCNQ2 pot; 2,300 compounds, 19% hits; AID 2105; FluxOR signal as % of negative control (100 = no effect), % at 10 µM; FluxOR thallium flux fluorescence; 0% = unstimulated blank wells;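 active = dye signal at least 3 control SD above or below untreated wells in both duplicates, raw fluorescence within 3, either direction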;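 also: percent is based on the flux ratio of peak minus minimum fluorescence over baseline F0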
CHO-K1 Tl ctr – alters thallium flux in parental CHO-K1 cells, KCNQ2 counter-screen; 1,200 compounds, 43% hits; FluxOR thallium flux fluorescence; zero = vehicle mean+3SD, 100% = vehicle-minus-blank window; activity increase over 3SD of controls, % at 10 µM; shares compounds with KCNQ2 pot;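 active = signal rise of at least 3 SD above the untreated control mean, in both duplicate wells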;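 also: counter screen of KCNQ2 potentiator hits so any rise reflects channel-independent effects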
KCNQ1 pot spec – selectivity of KCNQ2 potentiators: effect on human KCNQ1. shares compounds with KCNQ2 pot. CHO KCNQ1 stable, FluxOR thallium flux fluorescence; beyond 3SD, as % of vehicle-control signal. activation over 3SD threshold, % at 10 µM. 1,200 compounds, 28% hits;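 active = fluorescence ratio rise of at least 3 SD of vehicle wells above their mean, in both replicate wells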
KCNQ2 pot confirm – rat KCNQ2 channel potentiator confirmation. shares compounds with KCNQ2 pot. CHO-KCNQ2 cells, FluxOR thallium flux fluorescence. potentiation, less the hit threshold, % at 10 µM. 1,200 compounds, 68% hits;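 active = fluorescence ratio rising 3 SD or more over the vehicle control mean in both replicates, plus primary screen hit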;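 also: peak minus minimum thallium fluorescence divided by baseline after K/Tl stimulus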
Kir2-1 sel – tests whether KCNQ2 potentiators also affect mouse Kir2.1. shares compounds with KCNQ2 pot. HEK293 Kir2.1, FluxOR thallium flux fluorescence. activity over 3SD threshold, % at 10 µM. 1,200 compounds, 2% hits. AID 2345;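 active = fluorescence ratio rise of at least 3 SD above the vehicle-control mean, seen in both replicates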
KCNQ2 W236L pot – rat KCNQ2 W236L mutant potentiation by KCNQ2 potentiators; shares compounds with KCNQ2 pot; 940 compounds, 10% hits; CHO KCNQ2-W236L, automated patch clamp current; AID 2558; current increase over 3SD of negative controls (%), stronger effect = higher value, % at 25 µM;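 active = current increase at least 3 SD of the untreated controls above them in both duplicate recordings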
Target sequence (O88943 whole entry W236L, looked up): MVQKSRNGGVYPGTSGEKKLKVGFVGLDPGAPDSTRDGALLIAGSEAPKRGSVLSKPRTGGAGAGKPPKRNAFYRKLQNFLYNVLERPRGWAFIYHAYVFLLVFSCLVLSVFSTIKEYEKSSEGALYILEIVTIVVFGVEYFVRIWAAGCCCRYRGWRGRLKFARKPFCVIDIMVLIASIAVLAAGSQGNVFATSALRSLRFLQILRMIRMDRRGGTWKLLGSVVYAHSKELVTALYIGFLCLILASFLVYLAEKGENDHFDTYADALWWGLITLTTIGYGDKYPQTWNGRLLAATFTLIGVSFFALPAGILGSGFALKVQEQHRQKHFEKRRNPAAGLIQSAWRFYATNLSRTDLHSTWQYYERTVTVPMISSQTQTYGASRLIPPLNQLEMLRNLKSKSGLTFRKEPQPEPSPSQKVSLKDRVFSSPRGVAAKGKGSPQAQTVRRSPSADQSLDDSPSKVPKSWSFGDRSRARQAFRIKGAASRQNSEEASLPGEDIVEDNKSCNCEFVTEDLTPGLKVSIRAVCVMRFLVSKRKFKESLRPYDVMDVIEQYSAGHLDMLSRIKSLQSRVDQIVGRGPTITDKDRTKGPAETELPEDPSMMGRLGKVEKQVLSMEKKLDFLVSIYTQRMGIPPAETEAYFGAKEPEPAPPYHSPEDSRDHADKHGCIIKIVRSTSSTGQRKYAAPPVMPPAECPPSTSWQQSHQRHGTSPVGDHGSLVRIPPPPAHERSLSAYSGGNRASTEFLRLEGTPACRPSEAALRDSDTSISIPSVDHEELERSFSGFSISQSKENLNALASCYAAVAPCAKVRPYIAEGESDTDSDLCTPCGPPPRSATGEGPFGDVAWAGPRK
A number is an active result; n = inactive; x = no result given. Sampled rows, rich in hits. Any-hit rate of the full collection: about 1.6%.

SMILES	KCNQ2 block	KCNQ2 pot	Kir21 confirm	HEK293 Tl flux	others
COC(=O)c1c2c(nc3ccccc13)CCC2	n	n	x	x
Cc1oc(-c2cccs2)nc1CN1CCC(CO)(CCOc2ccccc2)CC1	n	x	x	x
CCOc1ccc(OCCOCCN2CCc3ccccc3C2)cc1	n	n	x	x
COc1ccc(C(=O)NC(=S)N2CCC(C)CC2)cc1Br	n	6.5	n	247%	CHO-K1 Tl ctr=n;KCNQ1 pot spec=n;KCNQ2 pot confirm=n;Kir2-1 sel=n;KCNQ2 W236L pot=n
C=CCN1C(=O)C2(OCCCO2)c2cc(Cl)ccc21	n	n	x	x
Cc1cccc(CC(=O)NCCn2c(C)cc3ccccc32)c1	n	6.9	n	n	CHO-K1 Tl ctr=87;KCNQ1 pot spec=n;KCNQ2 pot confirm=17;Kir2-1 sel=n;KCNQ2 W236L pot=n
CC1CCN(C(=S)NC(=O)c2ccc(C(C)(C)C)cc2)CC1	n	7.1	x	x	CHO-K1 Tl ctr=n;KCNQ1 pot spec=n;KCNQ2 pot confirm=5.8;Kir2-1 sel=n;KCNQ2 W236L pot=n
OC1(c2ccc(Cl)cc2)CCN(Cc2c[nH]c3ccccc23)CC1	n	n	34%	n
COc1ccc(Cl)cc1C(=O)Nn1c(-c2cccs2)nc2ccccc2c1=O	n	n	x	x
CN(C)CCCN(C(=O)c1ccc(Br)s1)c1nc2cc3c(cc2s1)OCCO3	n	x	n	n
C/C=C/c1ccc(OCC(O)CN(C)Cc2ccc(SC)cc2)c(OC)c1 (stereo not given)	n	x	n	n
Cc1c(Cl)cccc1NC(=O)c1ccccc1-c1ccccc1C(=O)O	n	x	x	x
Cc1ccc(CNC(=O)c2ccc(Cl)c(S(N)(=O)=O)c2)n1C	n	n	x	x
Cc1ccc(SCC(=O)Nc2nnc(-c3ccco3)o2)cc1	n	5.6	x	x	CHO-K1 Tl ctr=n;KCNQ1 pot spec=n;KCNQ2 pot confirm=n;Kir2-1 sel=n
Cc1cc(C)cc(NC(=O)Nc2ccc3c(c2)N(C)C(=O)CS3)c1	n	n	x	x
CCn1c(=O)c(C(=O)Nc2ccccc2C)c(O)c2ccccc21	n	x	x	x
O=c1c2ccccc2nc(SCc2ccccc2)n1Cc1ccco1	n	n	x	x
Cc1cc(C)c2nc(NNC(=O)c3ccc(S(=O)(=O)N4CC(C)CC(C)C4)cc3)sc2c1 (stereo not given)	n	5.8	n	n	CHO-K1 Tl ctr=61;KCNQ1 pot spec=n;KCNQ2 pot confirm=n;Kir2-1 sel=n
COc1ccc(NC(=O)c2csc(Cc3ccc(Cl)cc3)n2)cc1	n	x	x	x
O=C(c1ccc2c(c1)OCO2)C1CCCN(Cc2ccc(OC(F)F)cc2)C1 (stereo not given)	n	x	n	122%
S=c1nc(Cc2ccc(Cl)cc2)[nH]c2ccccc12	n	11	n	158%	CHO-K1 Tl ctr=n;KCNQ1 pot spec=n;KCNQ2 pot confirm=6.1;Kir2-1 sel=n;KCNQ2 W236L pot=n
O=C(O)c1ccc(NC(=O)c2ccccc2NC(=O)c2ccccc2Cl)cc1	n	x	x	x
COCc1cccc(C(=O)NC(c2ccccc2)c2ccccc2)c1	n	x	x	x
O=C(NCCc1ccccc1)c1ccccc1Cl	n	x	x	x
N=c1c2c(-c3ccccc3)c(-c3ccccc3)n(Cc3ccco3)c2ncn1Cc1ccco1	-6.9	n	54%	n
SMILES	KCNQ2 block	KCNQ2 pot	Kir21 confirm	HEK293 Tl flux	others
Cc1ccc(C)c(/C=C/C(=O)c2ccccc(=O)c2O)c1	n	18	n	144%	CHO-K1 Tl ctr=33;KCNQ1 pot spec=36;KCNQ2 pot confirm=n;Kir2-1 sel=n;KCNQ2 W236L pot=n
CCSc1nnc(NC(=O)CC)s1	n	n	x	x
CCc1ccc(S(=O)(=O)/N=C2\C=C(Nc3ccc(C(=O)O)cc3)C(=O)c3ccccc32)cc1	n	n	x	x
COc1ccc(CCN2CCC(Nc3nc4ccccc4n3Cc3ccc(F)cc3)CC2)cc1	n	x	n	n
CC(C)(C)NC(=O)CSc1nnc(-c2ccncc2)n1Cc1ccccc1	n	n	x	x
COc1cc(C2c3c(oc4ccccc4c3=O)C(=O)N2c2nccs2)ccc1O (stereo not given)	n	x	x	x
CCCOc1ccc(C(=O)CCN2CCCCC2)cc1	n	x	x	x
Fc1ccc2[nH]c3c(NCc4ccccc4)ncnc3c2c1	n	x	x	x
COc1ccccc1N1CCN(/N=C\c2ccccc2)CC1	n	x	x	x
O=C(CCN1C(=O)[C@@H]2Cc3ccccc3CN2C1=O)N[C@@H](Cc1ccccc1)C(=O)O	n	n	x	x
Cc1ccc(NC(=S)NCc2cccs2)cc1	n	8.9	n	n	CHO-K1 Tl ctr=n;KCNQ1 pot spec=n;KCNQ2 pot confirm=14;Kir2-1 sel=n;KCNQ2 W236L pot=n
Cc1nn2c(=O)cc(CSCC(=O)Nc3ccccc3Cl)nc2s1	n	n	x	x
CCOC(=O)C(NC(=O)c1ccccc1Cl)(Nc1ccc(C)c(C)c1)C(F)(F)F (stereo not given)	n	x	x	x
Cc1cc(C)c2c(N)c(C(=O)c3ccccc3)sc2n1	n	x	x	x
Nc1cc(N)nc(SCC(=O)NCCC2=CCCCC2)n1	n	n	x	x
COc1cccc(-n2c([S-])c(C(=O)Nc3ccc(S(=O)(=O)N4CCOCC4)cc3)[n+]3cc(C(N)=O)ccc23)c1	n	x	x	x
CCOC(=O)N1CCN(C(=O)c2ccc3c(c2)N=C(C)c2cc(Cl)ccc2S3)CC1	n	x	x	x
COc1ccccc1CNC(=O)c1ccccc1OCc1ccc(F)cc1	n	x	x	x
CCOC(=O)c1c(C)c(C(=O)NCCc2ccccc2)c(C)n1C	n	x	x	x
O=C(NCC(c1ccco1)N1CCc2ccccc21)c1ccccc1F (stereo not given)	n	x	x	x
CC(C)(C)c1ccc(C(=O)NCCOc2ccccc2)cc1	n	x	x	x
O=C(Nc1nnc(-c2ccc(Br)cc2)o1)c1ccco1	n	17	n	n	CHO-K1 Tl ctr=n;KCNQ1 pot spec=n;KCNQ2 pot confirm=19;Kir2-1 sel=n;KCNQ2 W236L pot=n
CCCCC(C(=O)NC(C)(C)C)N(Cc1ccccc1Cl)C(=O)c1snc(C(N)=O)c1N (stereo not given)	n	n	x	x
CN(C)C(=O)OCC1COc2ccccc2O1 (stereo not given)	n	x	x	x
C=CCn1c(SCC(N)=O)nc2scc(-c3ccc(C)o3)c2c1=O	n	5.28	n	195.0%	CHO-K1 Tl ctr=22.4;KCNQ1 pot spec=n;KCNQ2 pot confirm=25.0;Kir2-1 sel=n;KCNQ2 W236L pot=n
SMILES	KCNQ2 block	KCNQ2 pot	Kir21 confirm	HEK293 Tl flux	others
CCCCCCOC1(c2ccccc2)OC(=O)c2ccccc21 (stereo not given)	n	x	x	x
CCc1nc(SCC(=O)N2CCC(C)CC2)c2c(=O)n(C)c(=O)n(C)c2n1	n	15.6	n	n	CHO-K1 Tl ctr=n;KCNQ1 pot spec=n;KCNQ2 pot confirm=81.2;Kir2-1 sel=n;KCNQ2 W236L pot=n
O=C(Nc1ccccc1N1CCN(C(=O)c2ccccc2)CC1)c1ccc(Cl)cc1	n	x	x	x
CCc1nnc2c(NCCc3ccc(OC)c(OC)c3)nc3ccccc3n12	n	11	n	n	CHO-K1 Tl ctr=9.6;KCNQ1 pot spec=n;KCNQ2 pot confirm=n;Kir2-1 sel=n
O=C(O)c1cccc(NC2=C(Cl)C(=O)c3ccccc3C2=O)c1	-7.6	n	38%	n
O=C(Cc1cccc(C(F)(F)F)c1)Nc1ccccc1	n	9	n	n	CHO-K1 Tl ctr=35;KCNQ1 pot spec=59;KCNQ2 pot confirm=13;Kir2-1 sel=n;KCNQ2 W236L pot=n
Cc1ccccc1NC(=O)c1cccc2c1C(=O)N(C1CCCCC1)C2	n	x	x	x

Compound activity from PubChem BioAssay.
